# Assay results reported in PubChem BioAssay AID651784 (National Center for Advancing Translational Sciences (NCATS), 2012).
# Inconclusive results are not listed. Calls of active or inactive are those of the source. Calls come from the whole dose curve; as a rule, active = well fitted inhibition curve with a large enough effect; inconclusive = small, poorly fitted or top-dose-only effect; inactive = no such curve, though single readings can be large or run the other way.
# Assay: Acumen qHTS Assay for Inhibitors of the mTORC1 Signaling Pathway in MEF (Tsc2-/-, p53-/-) Cells: Hit Validation;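 note: phospho-rpS6 Ser235/236 immunofluorescence normalized to propidium iodide cell count; nearly all actives have a fitted effect of over 65% in size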;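 for activity change, negative = inhibition: cells exposed to compound for 24 hours; plate controls were DMSO for no effect and 7.5 nM rapamycin control for full effect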
# Details: Acumen imaging; activity change, negative = inhibition: at 37.3 µM (top of the series)
# Potency is the fitted concentration of half-maximal effect.
SMILES,"activity change, negative = inhibition",Potency
CCc1ccc(S(=O)(=O)N(C(=O)Oc2ccccc2)c2ccc3oc(C)c(C(=O)OC)c3c2)cc1,-70.3%,
Cc1cccc(OCC(=O)Nc2ccc(-c3nc4cc(C)ccc4o3)c(O)c2)c1,,6.56 µM (active)
COc1cc(Nc2nc(SCC(=O)c3ccc(Cl)c(Cl)c3)nc3ccccc23)cc(OC)c1,-51.7%,
O=C(Nc1ccc2oc(-c3cc(Br)ccc3Cl)nc2c1)c1cc2ccccc2o1,-105%,
CCOc1ccccc1Nc1nc(-c2cccc(Cl)c2)c2c(n1)-c1ccccc1OC2,-15.1%,
CCN1C(=O)c2ccccc2Sc2ccc(NC(=O)Cc3ccc(OC)cc3)cc21,,4.14 µM (active)
CCCCN(C)CC(O)Cn1cc(/C=C/C(=O)c2ccc(C)cc2)c2ccccc21 (configuration not stated),,13.1 µM (active)
CCc1ccc(NC(=O)C2CCCN(S(=O)(=O)c3cccc4cccnc34)C2)cc1 (configuration not stated),-7.11%,
O=C(NCc1ccccc1)c1nc(S(=O)(=O)Cc2ccccc2)ncc1Cl,,5.85 µM (active)
Cc1ccc(NC(=O)c2c(NC(=O)C(F)(F)F)sc3c2CCCCC3)cc1,-36.6%,
COc1ccc(-c2n[nH]c3c2C(c2ccc(O)cc2)N(c2ccc(Br)cc2)C3=O)cc1 (configuration not stated),2.17%,
Cc1c(C(=O)OC2CCC(C)CC2)[nH]c2c1C(=O)CC(c1ccc(F)cc1)C2 (configuration not stated),,1.04 µM (active)
COc1cc(C(=O)n2nc(C)c(Sc3ccc(Cl)cc3)c2C)cc(OC)c1OC,-8.63%,
CCCOCc1cc(CN2CCN(c3ccccc3OC)CC2)c(O)c2ncccc12,-93.6%,
O=C(Nc1ccccc1F)c1nc(S(=O)(=O)Cc2ccccc2F)ncc1Cl,,2.93 µM (active)
Cc1ccc(NC(=O)Nc2cccs2)c(C)c1,-40.4%,
CC(C)(C)OC(=O)N1CCC(c2c(C(=O)NCCN3CCC(Cc4ccccc4)CC3)cnn2-c2cccc(Cl)c2)CC1,-98.8%,
Cc1ccccc1NC(=O)Cn1cc(C(=O)c2cccs2)c2ccccc21,1.72%,
CCS(=O)(=O)c1ncc(Cl)c(C(=O)N(Cc2ccccc2)Cc2ccco2)n1,,5.21 µM (active)

SMILES,"activity change, negative = inhibition",Potency
CCOc1cccc(C2CC(=O)Nc3cc4c(cc32)OCCO4)c1 (configuration not stated),-113%,
COc1ccc(-c2nnc(SCC(=O)NCc3ccccc3)nc2-c2ccc(OC)c(OC)c2)cc1OC,,18.5 µM (active)
Cc1nc2scc(C)n2c(=O)c1S(=O)(=O)Nc1ccc(N2CCOCC2)c(Cl)c1,,1.47 µM (active)
CS(=O)c1ccc(-c2nc(-c3ccc(F)cc3)c(-c3ccncc3)[nH]2)cc1 (configuration not stated),-5.71%,
CC(C)(C)c1ccc(C2NC(=O)c3n[nH]c(-c4cccs4)c32)cc1 (configuration not stated),-6.84%,
CCOc1ccc(NC(=O)N(Cc2c[nH]c3ccccc23)C2CCCCCC2)cc1,-15.9%,
CCC(C)n1c(SCc2c(F)cccc2Cl)nc2ccsc2c1=O (configuration not stated),-45.2%,
COc1ccc(C)cc1NC(=O)CCNS(=O)(=O)c1cccc2nonc12,5.15%,
Cc1cc(C)c(NC(=O)Cn2c(=O)n(Cc3ccc(C(=O)NCc4ccc5c(c4)OCO5)cc3)c(=O)c3ccccc32)c(C)c1,,5.85 µM (active)
CCCSc1oc(-c2ccco2)nc1S(=O)(=O)c1ccc(Br)cc1,4.39%,
O=C(COc1ccc(F)cc1)Nc1ccc(Cl)c(-c2nc3ccccc3[nH]2)c1,-4.39%,
CC(C)OCCCn1c(=O)c2ccccc2n2c(-c3ccc(F)cc3)nnc12,17.3%,
COc1ccc2cc(CNc3ccccc3)c(=O)n(CC(=O)Nc3ccc(C)cc3C)c2c1,-44%,
COc1ccc(Oc2nc3c(C)cccn3c(=O)c2/C=C(\C#N)c2nc3ccccc3[nH]2)cc1,11.5%,
CCCCOCc1cc(CN2CCN(c3cccc(Cl)c3)CC2)c(O)c2ncccc12,,2.61 µM (active)
CCOc1ccc(C(=O)Nc2ccc3nc4c(c(Nc5ccccc5OC)c3c2)CCCC4)cc1,-66.6%,
COc1ccc2c(CNCCc3cccs3)c(C(=O)O)n(Cc3ccc(F)cc3Cl)c2c1,-51.9%,
CCOc1c(Br)cc(C2CC(=O)Nc3cc4c(cc32)OCO4)cc1OC (configuration not stated),-47.7%,
